Data taken from PubChem BioAssay (EPA / NIEHS).
Active and inactive are the calls of the source. How the source made its calls: active means hit-call score of the fitted dose curve at least 0.9, where 1 is the maximum; inactive means score below 0.9.

Experiments:
[1] = ATG_GRE_CIS: Attagene CIS-FACTORIAL HepG2 Assay for human Glucocorticoid Response Elements (GRE) (AID 2282947); conditions: HepG2 GRE cis-reporter, Attagene multiplex mRNA; actives raise or lower the signal
Summary of the method: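 Multiplexed cis-reporter mRNA induction, HepG2, 24 h post-dose. RT-PCR, FAM-labelled, HpaI-digested amplicons by CE. Bidirectional fit vs DMSO.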

[2] = ATG_ISRE_CIS: Attagene CIS-FACTORIAL HepG2 Assay for human Interferon Regulatory Factor 1 (IRF1) binding to an Interferon-Stimulated Response Element (ISRE) (AID 2282948); conditions: HepG2 ISRE cis-reporter (Attagene), mRNA transcription readout; actives raise or lower the signal
Summary of the method: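 Read-out: fluorescent RT-PCR products resolved by capillary electrophoresis, reporting endogenous transcription factor activity via ISRE-driven reporter mRNA in transfected HepG2 cells dosed for 24 h; gain or loss fitted relative to DMSO.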

[3] = ATG_M_32_CIS: Attagene CIS-FACTORIAL HepG2 Assay for M32 Transcription Factor (Internal Marker) (AID 2282949); conditions: HepG2 Attagene cis-factorial M32 reporter, mRNA; actives raise or lower the signal;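 further: background control marker of the multiplexed CIS panel rather than a real target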
Summary of the method: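 Transient MRTU transfection of HepG2; 24 h compound treatment; TriZol RNA, oligo(dT) RT, reporter PCR, 6-FAM primer extension, HpaI cut, CE. Gain/loss of signal vs DMSO.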

[4] = ATG_M_06_CIS: Attagene CIS-FACTORIAL HepG2 Assay for M06 Transcription Factor (Internal Marker) (AID 2282950); conditions: HepG2 Attagene CIS-FACTORIAL M06 internal marker reporter; actives raise or lower the signal
Summary of the method: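 One of many multiplexed endpoints: HepG2 reporter mRNA after 24 h dosing, detected by RT-PCR and capillary electrophoresis fluorescence; gain or loss of signal analysed against DMSO.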

[5] = molecular target: Heat shock factor protein 1 (Homo sapiens) (UniProt Q00613); assay: ATG_HSE_CIS: Attagene CIS-FACTORIAL HepG2 Assay for human Heat Shock Transcription Factor 1 (HSE) (AID 2282953); conditions: HepG2 HSE cis-reporter, Attagene RNA transcription; actives raise or lower the signal
Heat shock factor protein 1 (Homo sapiens), sequence (Q00613 whole entry, looked up): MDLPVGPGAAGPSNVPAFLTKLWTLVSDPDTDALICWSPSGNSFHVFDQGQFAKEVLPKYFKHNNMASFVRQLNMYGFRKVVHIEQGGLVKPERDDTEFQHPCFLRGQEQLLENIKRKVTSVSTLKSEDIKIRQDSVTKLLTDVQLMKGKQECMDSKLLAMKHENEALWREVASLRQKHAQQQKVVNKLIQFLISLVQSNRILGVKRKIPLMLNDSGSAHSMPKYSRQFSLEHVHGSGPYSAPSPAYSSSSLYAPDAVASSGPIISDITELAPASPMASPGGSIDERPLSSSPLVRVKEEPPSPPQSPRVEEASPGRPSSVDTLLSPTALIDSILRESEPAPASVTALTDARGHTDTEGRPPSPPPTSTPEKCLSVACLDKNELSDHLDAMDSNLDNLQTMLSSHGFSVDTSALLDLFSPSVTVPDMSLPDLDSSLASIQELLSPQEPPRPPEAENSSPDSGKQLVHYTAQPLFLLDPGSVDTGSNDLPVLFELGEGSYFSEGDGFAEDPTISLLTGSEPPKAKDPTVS
Summary of the method: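 Using HepG2 with transfected cis-driven reporter constructs, compound effects on endogenous factor activity are scored as reporter mRNA change at 24 h. Detection: RT-PCR, HpaI digestion, capillary electrophoresis; bidirectional fitting to DMSO.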

[6] = ATG_MRE_CIS: Attagene CIS-FACTORIAL HepG2 Assay for human Metal Responsive Element (MRE) (AID 2282954); conditions: HepG2 MRE cis-reporter transcription, Attagene multiplex; actives raise or lower the signal
Summary of the method: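 Multiplexed cis-reporter assay in human HepG2 liver cells, 24 h incubation with test chemical. Reporter transcripts measured by RT-PCR and capillary electrophoresis; values from bidirectional curve fitting versus DMSO.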

[7] = ATG_PBREM_CIS: Attagene CIS-FACTORIAL HepG2 Assay for human Phenobarbital-responsive Enhancer Module (PBREM) (AID 2282955); conditions: HepG2 PBREM cis-reporter, Attagene multiplexed transcription; actives raise or lower the signal
Summary of the method: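 HepG2 cells transiently transfected with multiple cis-regulated reporter transcription units; endogenous factor activity at the PBREM element measured as reporter mRNA 24 h after dosing, via RT-PCR and capillary electrophoresis of fluorescent fragments; bidirectional fitting versus DMSO.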

[8] = molecular target: Paired box protein Pax-6 (Homo sapiens) (UniProt P26367); assay: ATG_Pax6_CIS: Attagene CIS-FACTORIAL HepG2 Assay for human Paired Box 6 (PAX6) (AID 2282956); conditions: HepG2 CIS-FACTORIAL PAX6 reporter transcription, RNA readout; actives raise or lower the signal
Paired box protein Pax-6 (Homo sapiens), sequence (P26367 whole entry, looked up): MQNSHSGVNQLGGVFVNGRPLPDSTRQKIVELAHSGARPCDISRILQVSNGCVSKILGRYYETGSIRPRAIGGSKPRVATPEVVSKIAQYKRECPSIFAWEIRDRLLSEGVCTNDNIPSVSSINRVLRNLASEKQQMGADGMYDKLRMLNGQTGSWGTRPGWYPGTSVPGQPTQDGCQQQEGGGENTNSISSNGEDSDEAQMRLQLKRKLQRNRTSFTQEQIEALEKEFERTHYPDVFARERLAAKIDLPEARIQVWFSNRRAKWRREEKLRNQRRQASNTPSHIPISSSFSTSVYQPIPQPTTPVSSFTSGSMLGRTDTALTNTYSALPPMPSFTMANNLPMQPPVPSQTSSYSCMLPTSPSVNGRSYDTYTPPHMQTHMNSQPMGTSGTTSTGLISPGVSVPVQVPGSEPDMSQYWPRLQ
Summary of the method: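 Readout: reporter transcript fluorescence after RT-PCR and capillary electrophoresis. Cells: HepG2, transiently transfected with cis-regulated MRTUs. Exposure 24 h. Gain or loss of signal fitted bidirectionally relative to DMSO.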

[9] = ATG_PXRE_CIS: Attagene CIS-FACTORIAL HepG2 Assay for human Pregnane X Receptor Element (PXRE) (AID 2282957); conditions: HepG2 Attagene CIS-FACTORIAL PXRE reporter, mRNA; actives raise or lower the signal
Summary of the method: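 Endogenous transcription factor activity in HepG2 was gauged through induction of reporter mRNA driven by a cis-regulating promoter element, sampled 24 h post-treatment. Activity was fitted in both directions against DMSO negative control.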

[10] = molecular target: Transcription factor Sp1 (Homo sapiens) (UniProt P08047); assay: ATG_Sp1_CIS: Attagene CIS-FACTORIAL HepG2 Assay for human Specificity Protein 1 (Sp1) (AID 2282961); conditions: HepG2 Sp1 cis-reporter transcription, actives raise or lower the signal
Transcription factor Sp1 (Homo sapiens), sequence (P08047 whole entry, looked up): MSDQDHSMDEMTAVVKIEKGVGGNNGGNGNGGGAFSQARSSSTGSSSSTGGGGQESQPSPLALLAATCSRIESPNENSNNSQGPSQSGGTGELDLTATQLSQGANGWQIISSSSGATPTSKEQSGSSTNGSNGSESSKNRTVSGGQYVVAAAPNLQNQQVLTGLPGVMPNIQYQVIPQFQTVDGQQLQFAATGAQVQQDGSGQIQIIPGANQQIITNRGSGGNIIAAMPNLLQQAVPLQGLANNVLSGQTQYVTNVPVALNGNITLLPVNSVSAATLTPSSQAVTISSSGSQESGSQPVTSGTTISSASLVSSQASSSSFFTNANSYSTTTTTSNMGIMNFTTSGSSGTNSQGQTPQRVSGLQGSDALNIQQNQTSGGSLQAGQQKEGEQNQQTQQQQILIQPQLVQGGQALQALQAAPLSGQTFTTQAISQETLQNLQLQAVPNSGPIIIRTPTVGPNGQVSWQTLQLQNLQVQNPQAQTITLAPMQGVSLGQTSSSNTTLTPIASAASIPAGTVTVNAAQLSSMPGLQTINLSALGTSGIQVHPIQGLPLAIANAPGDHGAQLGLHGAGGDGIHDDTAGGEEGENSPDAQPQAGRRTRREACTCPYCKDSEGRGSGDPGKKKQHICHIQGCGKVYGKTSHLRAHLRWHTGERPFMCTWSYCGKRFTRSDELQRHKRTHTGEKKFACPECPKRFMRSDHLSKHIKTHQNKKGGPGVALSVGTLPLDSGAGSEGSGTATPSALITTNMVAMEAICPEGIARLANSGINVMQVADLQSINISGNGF
Summary of the method: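 HepG2 cells transiently transfected with multiple reporter transcription units driven by cis-regulatory elements; Sp1-responsive reporter mRNA measured 24 h after dosing by RT-PCR and capillary electrophoresis fluorescence, fitted bidirectionally against DMSO baseline.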

[11] = ATG_SREBP_CIS: Attagene CIS-FACTORIAL HepG2 Assay for human Sterol Regulatory Element Binding (SREBP) (AID 2282962); conditions: HepG2 Attagene cis-factorial SREBP reporter, mRNA; actives raise or lower the signal
Summary of the method: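 Readout: fluorescent reporter-transcript peaks resolved by capillary electrophoresis after RT-PCR. Cells were human HepG2 carrying transfected cis-promoter reporter constructs, dosed for 24 h. Gain or loss of signal was fitted against DMSO controls.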

[12] = molecular target: Signal transducer and activator of transcription 3 (Homo sapiens) (UniProt P40763); assay: ATG_STAT3_CIS: Attagene CIS-FACTORIAL HepG2 Assay for human Signal Transducer and Activator of Transcription 3 (STAT3) (AID 2282963); conditions: HepG2, Attagene cis-factorial STAT3 reporter transcription; actives raise or lower the signal
Signal transducer and activator of transcription 3 (Homo sapiens), sequence (P40763 whole entry, looked up): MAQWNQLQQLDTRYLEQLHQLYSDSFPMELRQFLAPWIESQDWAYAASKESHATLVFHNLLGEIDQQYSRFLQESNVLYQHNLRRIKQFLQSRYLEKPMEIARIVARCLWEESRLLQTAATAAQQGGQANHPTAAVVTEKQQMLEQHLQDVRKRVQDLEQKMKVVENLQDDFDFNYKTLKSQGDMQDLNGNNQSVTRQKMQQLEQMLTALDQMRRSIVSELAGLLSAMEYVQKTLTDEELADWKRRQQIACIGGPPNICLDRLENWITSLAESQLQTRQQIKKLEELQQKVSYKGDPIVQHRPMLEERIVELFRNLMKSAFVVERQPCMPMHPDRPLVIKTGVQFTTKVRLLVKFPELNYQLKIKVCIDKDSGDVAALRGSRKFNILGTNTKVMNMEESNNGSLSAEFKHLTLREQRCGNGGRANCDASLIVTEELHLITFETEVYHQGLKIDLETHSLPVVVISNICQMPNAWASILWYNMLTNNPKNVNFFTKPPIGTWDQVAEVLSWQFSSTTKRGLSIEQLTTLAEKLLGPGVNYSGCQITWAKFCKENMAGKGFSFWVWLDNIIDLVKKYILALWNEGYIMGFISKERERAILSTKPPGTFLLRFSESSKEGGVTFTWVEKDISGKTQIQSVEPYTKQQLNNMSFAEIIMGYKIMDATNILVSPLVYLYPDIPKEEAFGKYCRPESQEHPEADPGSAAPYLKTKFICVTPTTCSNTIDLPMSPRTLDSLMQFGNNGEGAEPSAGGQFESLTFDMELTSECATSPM
Summary of the method: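 Cis-factorial format: endogenous transcription factors in HepG2 drive transfected reporter units. After 24 h treatment, reporter RNA was reverse-transcribed, amplified, FAM-labelled and HpaI-digested before CE analysis; activity scored in both directions against DMSO.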

[13] = ATG_TA_CIS: Attagene CIS-FACTORIAL HepG2 Assay for human TA Basal Promoter (AID 2282964); conditions: HepG2 Attagene CIS-factorial TA basal promoter reporter; actives raise or lower the signal
Summary of the method: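 Transient MRTU transfection of HepG2 preceded 24 h compound exposure. Reporter mRNA levels were then read by RT-PCR with capillary electrophoresis, and this background-control endpoint was fitted bidirectionally to DMSO.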

[14] = ATG_TCF_b_cat_CIS: Attagene CIS-FACTORIAL HepG2 Assay for human T-Cell-Factor with beta-catenin (TCF/b-cat) (AID 2282965); conditions: HepG2 TCF/beta-catenin cis-reporter transcription, actives raise or lower the signal
Summary of the method: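 Measured: reporter mRNA in HepG2 transiently transfected with cis-promoter reporter units, 24 h after chemical addition. Fitting was bidirectional, DMSO as negative control.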

[15] = ATG_TAL_CIS: Attagene CIS-FACTORIAL HepG2 Assay for human TAL Basal Promoter (AID 2282966); conditions: HepG2 Attagene cis-factorial TAL promoter reporter; actives raise or lower the signal;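 further: background control endpoint measuring basal TAL promoter reporter mRNA not a specific factor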
Summary of the method: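 Endogenous transcription-factor activity is sensed in HepG2 cells through transfected cis-promoter reporter constructs. After 24 h dosing, reporter transcripts are quantified by RT-PCR and capillary electrophoresis. Gain or loss of signal is fitted relative to DMSO.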

[16] = molecular target: Hepatocyte nuclear factor 6 (Homo sapiens) (UniProt Q9UBC0); assay: ATG_HNF6_CIS: Attagene CIS-FACTORIAL HepG2 Assay for human Hepatocyte Nuclear Factor 6 (HNF6) (AID 2282952); conditions: HepG2 Attagene cis-factorial HNF6 reporter transcription; actives raise or lower the signal
Hepatocyte nuclear factor 6 (Homo sapiens), sequence (Q9UBC0 whole entry, looked up): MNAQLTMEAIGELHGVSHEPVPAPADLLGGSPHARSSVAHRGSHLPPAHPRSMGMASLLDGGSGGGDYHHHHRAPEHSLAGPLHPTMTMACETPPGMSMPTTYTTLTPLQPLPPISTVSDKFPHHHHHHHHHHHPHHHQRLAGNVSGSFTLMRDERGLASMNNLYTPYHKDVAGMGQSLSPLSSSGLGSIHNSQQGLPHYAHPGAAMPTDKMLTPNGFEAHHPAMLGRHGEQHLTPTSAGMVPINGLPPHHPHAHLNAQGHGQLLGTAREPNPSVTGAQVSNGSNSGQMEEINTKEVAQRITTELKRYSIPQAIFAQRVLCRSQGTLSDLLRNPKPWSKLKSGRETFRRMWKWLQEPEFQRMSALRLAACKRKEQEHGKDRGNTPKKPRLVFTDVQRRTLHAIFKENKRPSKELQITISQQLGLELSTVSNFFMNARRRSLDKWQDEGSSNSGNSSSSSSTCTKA
Summary of the method: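 Endogenous transcription factor activity in human HepG2 liver cells was captured through cis-regulated reporter constructs. After 24 h treatment, reporter mRNA was measured by RT-PCR with capillary electrophoresis, and activity was fitted in both directions relative to DMSO.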

[17] = ATG_PPRE_CIS: Attagene CIS-FACTORIAL HepG2 Assay for human Peroxisome Proliferator-activated Response Element (PPRE) (AID 2282958); conditions: HepG2 PPRE cis-element reporter, Attagene transcription factor profiling; actives raise or lower the signal
Summary of the method: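 HepG2 cells transiently transfected with multiplexed cis-element reporter units measure endogenous transcription factor activity. After 24 h compound exposure, reporter mRNA is quantified by RT-PCR, 6-FAM labeling, HpaI digestion and capillary electrophoresis; bidirectional fits are made against DMSO baseline.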

[18] = ATG_RORE_CIS: Attagene CIS-FACTORIAL HepG2 Assay for human RAR-related Orphan Receptor Element (RORE) (AID 2282959); conditions: HepG2 Attagene cis-factorial RORE reporter, mRNA; actives raise or lower the signal
Summary of the method: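 HepG2 cells transiently transfected with multiple cis-element reporter transcription units, exposed to chemical for 24 h. Reporter mRNA quantified by RT-PCR, 6-FAM primer-extension labeling, HpaI digestion and capillary electrophoresis; bidirectional fit versus DMSO baseline.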

[19] = molecular target: Hypoxia-inducible factor 1-alpha (Homo sapiens) (UniProt Q16665); assay: ATG_HIF1a_CIS: Attagene CIS-FACTORIAL HepG2 Assay for human Hypoxia Inducible Factor 1 (HIF1A) (AID 2282951); conditions: HepG2 Attagene cis-factorial HIF1a reporter transcription; actives raise or lower the signal
Hypoxia-inducible factor 1-alpha (Homo sapiens), sequence (Q16665 whole entry, looked up): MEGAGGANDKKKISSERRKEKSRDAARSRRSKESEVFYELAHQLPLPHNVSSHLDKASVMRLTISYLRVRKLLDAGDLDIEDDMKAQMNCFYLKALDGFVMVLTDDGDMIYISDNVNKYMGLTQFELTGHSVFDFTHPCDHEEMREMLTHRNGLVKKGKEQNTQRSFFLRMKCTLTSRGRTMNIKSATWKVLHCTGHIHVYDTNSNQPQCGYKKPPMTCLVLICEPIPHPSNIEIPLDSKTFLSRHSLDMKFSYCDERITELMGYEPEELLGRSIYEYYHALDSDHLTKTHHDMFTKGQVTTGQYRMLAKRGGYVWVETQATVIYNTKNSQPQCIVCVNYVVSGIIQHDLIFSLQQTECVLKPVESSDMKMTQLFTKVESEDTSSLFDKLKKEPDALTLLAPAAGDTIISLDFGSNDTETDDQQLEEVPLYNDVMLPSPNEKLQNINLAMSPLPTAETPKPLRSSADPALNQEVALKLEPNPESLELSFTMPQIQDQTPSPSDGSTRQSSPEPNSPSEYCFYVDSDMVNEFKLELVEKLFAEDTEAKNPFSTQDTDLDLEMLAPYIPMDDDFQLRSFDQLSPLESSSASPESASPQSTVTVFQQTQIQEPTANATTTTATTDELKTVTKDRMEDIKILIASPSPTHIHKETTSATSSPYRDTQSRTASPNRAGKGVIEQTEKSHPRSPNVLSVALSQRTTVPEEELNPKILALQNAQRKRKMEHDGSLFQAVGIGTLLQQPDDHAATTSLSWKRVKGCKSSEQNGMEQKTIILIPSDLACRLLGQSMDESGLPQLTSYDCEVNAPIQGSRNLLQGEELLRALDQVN
Summary of the method: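 HepG2 cells transiently transfected with multiplexed cis-promoter reporter units; reporter mRNA read 24 h after dosing by RT-PCR, 6-FAM primer-extension labelling, HpaI digestion and capillary electrophoresis. Bidirectional fit versus DMSO baseline.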

[20] = ATG_Sox_CIS: Attagene CIS-FACTORIAL HepG2 Assay for human SRY-box transcription factor (SOX) (AID 2282960); conditions: HepG2 Attagene cis-factorial SOX reporter, mRNA; actives raise or lower the signal
Summary of the method: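 HepG2 cells transiently transfected with cis-element-driven multiple reporter transcription units, dosed 24 h; reporter mRNA measured by RT-PCR, FAM labelling, HpaI digestion and capillary electrophoresis. Bidirectional fit versus DMSO baseline.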

Measured: AC50

CCN(C(=O)c1cc(C)cc(OC[C@H](C)Nc2ccncc2)c1)C(C)C
active: [9] 4.97 µM | [11] 18.2 µM
not listed: [16] | [17] | [18] | [19] | [20]
inactive: all other assays above

C1N2CN3CN1CN(C2)C3
not listed: [1] | [19] | [20]
inactive: all other assays above

CCNc1ccccc1
active: [19] 59.4 µM | [9] 35.5 µM
not listed: [1] | [16]
inactive: all other assays above

O=C(O)CCN(C1(C(=O)NO)CCCC1)S(=O)(=O)c1ccc(Oc2ccc(F)cc2)cc1
not listed: [1] | [16] | [18] | [20]
inactive: all other assays above

CC(C)CCO
not listed: [1] | [7] | [20]
inactive: all other assays above

CCOC(=O)COc1ccc2c(c1)CC(NCC(O)c1cccc(Cl)c1)CC2 (stereo not given)
active: [5] 45.5 µM | [7] 49.3 µM | [14] 33 µM
not listed: [1] | [16] | [19] | [20]
inactive: all other assays above

COC(=O)c1ccccc1O
not listed: [1] | [5] | [7] | [17]
inactive: all other assays above
